Measurements taken from the supplement of paper PMC13380429.
Counter-ions that a name gives are not always drawn.

tested on: Vero E6 infected with SARS-CoV-2; assay: morphology score (similarity to uninfected cells); higher = more like uninfected cells; conditions: 24 h

Compared with `CC(=O)c1ccc(S(=O)(=O)NC(=O)NC2CCCCC2)cc1` [acetohexamide] (10 µM), `CCCOc1ccc2[nH]cc(C3=CCNCC3)c2n1` (10 µM) is higher in morphology score: 0.11 for the first, 0.24 for the second.

Compared with `CCOC(=O)c1cnc2c(cnn2CC)c1NN=C(C)C` [etazolate] (10 µM), `Nc1ncnc2c1ncn2[C@@H]1O[C@H](C[C@@H](N)CC[C@H](N)C(=O)O)[C@@H](O)[C@H]1O` [sinefungin] (10 µM) is lower in morphology score: 0.254 for the first, 0.0839 for the second.

Compared with `Cc1nn(-c2ccccc2)c(C)c1/C=N/N1CCN(Cc2ccccc2)CC1` (10 µM), `COc1cccc2c1C(=O)c1c(O)c3c(c(O)c1C2=O)C[C@@](O)(C(=O)CO)C[C@@H]3O[C@H]1C[C@H](N)[C@@H](O)[C@H](C)O1` [Epirubicin Hydrochloride] (10 µM) is lower in morphology score: 0.00911 for the first, -0.016 for the second.
